High-throughput results: PubChem, National Center for Advancing Translational Sciences (NCATS)
PNC inhibitor = High Content Assay for Compounds that inhibit the Assembly of the Perinucleolar Compartment; PC3M PTB-GFP, PNC prevalence imaging, 16 h; stronger effect = lower value; 3.1% of 140,000 active; AID 2417, 2010; activity change (PNC), negative = inhibition, % at 10 µM;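 active = readout at or below -70, meaning at least 70% loss of cells showing the perinucleolar compartment, a nuclear body marking cancer cells; inconclusive = readout between -30 and a set limit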;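 also: plate controls were DMSO wells for no effect and camptothecin positive control wells for full effect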
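Read-out is percentage of cells bearing a perinucleolar compartment, from automated 20x imaging of fixed, Hoechst-stained PC3M PTB-GFP cells. Cells were seeded 4 h, then exposed 16 h to compound (23 nl of library stock) in duplicate plates.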
HPGD inh = qHTS Assay for Inhibitors of HPGD (15-Hydroxyprostaglandin Dehydrogenase) | 15-hydroxyprostaglandin dehydrogenase [NAD(+)] (Homo sapiens), P15428 | purified HPGD, NADH fluorescence kinetic, PGE2 substrate | Potency, µM, without a hit: at the highest dose activity change, negative = inhibition, hits mostly inhibitors | 4.3% of 150,000 active | AID 894, 2007; also: potency is read from the fitted curve at half-maximal effect
Target sequence (P15428 whole entry, looked up): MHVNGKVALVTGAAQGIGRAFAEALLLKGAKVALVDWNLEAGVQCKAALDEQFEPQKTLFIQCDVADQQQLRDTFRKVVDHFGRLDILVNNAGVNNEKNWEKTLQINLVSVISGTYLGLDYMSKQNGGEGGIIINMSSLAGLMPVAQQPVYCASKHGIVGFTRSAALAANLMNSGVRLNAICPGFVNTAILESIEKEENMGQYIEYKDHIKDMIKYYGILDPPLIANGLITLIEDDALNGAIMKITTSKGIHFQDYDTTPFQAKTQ
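20 nM HPGD preincubated 15 min at room temperature with compound in 50 mM Tris-HCl pH 8, 0.01% Tween 20. Started with 1 mM NAD+ and 30 uM prostaglandin E2; NADH fluorescence (360/450 nm) read 5 times over 30-s intervals, last minus first.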
ALDH1A1 block = qHTS Assay for Inhibitors of Aldehyde Dehydrogenase 1 (ALDH1A1); Aldehyde dehydrogenase 1A1 (Homo sapiens), P00352; Purified ALDH1A1, NADH fluorescence, propionaldehyde substrate; Potency, µM (doses to about 75.3 µM), for inactives: at the top dose activity, negative = inhibition, actives largely listed as inhibitors; 7.3% of 220,000 active; AID 1030, 2008;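 also: potency is read from the fitted curve at half-maximal effect; plate controls were no enzyme wells and a reference inhibitor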
Target sequence (P00352 whole entry, looked up): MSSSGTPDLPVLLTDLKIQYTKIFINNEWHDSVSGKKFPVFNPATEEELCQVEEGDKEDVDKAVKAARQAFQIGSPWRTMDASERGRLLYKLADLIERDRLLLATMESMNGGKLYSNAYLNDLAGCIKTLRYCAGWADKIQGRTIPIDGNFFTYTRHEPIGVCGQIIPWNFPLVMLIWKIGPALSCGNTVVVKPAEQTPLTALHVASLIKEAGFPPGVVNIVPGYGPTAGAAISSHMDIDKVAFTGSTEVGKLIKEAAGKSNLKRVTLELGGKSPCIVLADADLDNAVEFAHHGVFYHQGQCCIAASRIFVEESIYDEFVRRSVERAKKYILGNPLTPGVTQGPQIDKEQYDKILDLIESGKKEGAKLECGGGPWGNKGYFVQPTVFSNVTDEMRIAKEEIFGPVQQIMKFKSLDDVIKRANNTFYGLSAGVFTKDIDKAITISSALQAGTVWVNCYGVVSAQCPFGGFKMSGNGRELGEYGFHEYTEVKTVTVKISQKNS
IMPase Li cell = qHTS Assay for Identifying the Cell-Membrane Permeable IMPase Inhibitors: Potentiation with Lithium. CHO-M1 cells, IP1 TR-FRET (IP-One), carbachol + lithium. Potency, µM (highest dose often 59.4 µM), for inactives: at the highest dose activity, negative = IMPase inhibition, most hits filed as inhibitors. 0.35% of 210,000 active. AID 1457, 2008; active = well fitted inhibition curve with a large enough effect; inconclusive = small, poorly fitted or top-dose-only effect; inactive = no such curve, though single readings can be large or run the other way;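 also: IP1 builds up when IMPase is blocked and the TR-FRET signal falls; potency is read from the fitted curve at half-maximal effect; plate controls were basal vehicle for no effect and high inhibitor control for full effect; nearly all actives have a fitted effect of over 50% in size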
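Steps: plate 2000 CHO-M1 cells per well and culture 16–30 h; add compound and lithium; incubate 30 min, 37C; add d2-IP1 tracer and Eu cryptate anti-IP1 antibody in lysis buffer; read after 10 min at room temperature.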
IMPase inh = qHTS Assay for Identifying the Cell-Membrane Permeable IMPase Inhibitors; 120,000 tested, under 10 active; CHO-M1 cells, IP1 accumulation, HTRF TR-FRET ratio; AID 901, 2007; inhibition (IP1 accumulation), % at 46.1 µM; Inositol monophosphatase 1 (Rattus norvegicus), P97697; active = well fitted curve in the direction sought with a large enough effect in the signal ratio, not every such curve was filed as active; inconclusive = small, poorly fitted or top-dose-only effect, or a change in a side signal; inactive = no such curve, though single readings can be large or run the other way; the % refers to the signal ratio;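 also: cells stimulated with carbachol in lithium chloride buffer; plate controls were DMSO basal wells for no effect and reference inhibitor wells for full effect; higher means more IMPase inhibition seen as more IP1 and lower FRET ratio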
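CHO-M1, 2000 cells/well, cultured 16–30 h; cpd up to 46 uM; carbachol (50 uM solution, stimulation buffer w/ 50 mM LiCl, pH 7.4), 30 min 37C; IP-One TR-FRET, 10 min RT; Ex 320/Em 665, 620; Hill-fit AC50.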
Starred values were filed as active, the others as inactive; ? = inconclusive; / = no result given; ! = repeats disagree; [ ] = another dose, or the depositor's remark. An excerpt weighted towards active compounds, which were near 11% of everything screened. Unless noted, calls follow the shape of the dose curve; as a rule, active = well fitted inhibition curve with a large enough effect (not every such curve was filed as active); inconclusive = small, poorly fitted or top-dose-only effect, or another doubt; inactive = no such curve, though single readings can be large or run the other way. Unless noted, % is scaled to controls: 0 for no effect and ±100 for the full control effect.

SMILES | PNC inhibitor | HPGD inh | ALDH1A1 block | IMPase Li cell | IMPase inh
CCSC1=NSC2=NC(=O)/C(=C\c3coc4ccccc4c3=O)C(=N)N12 | ? | 28µM* | ? | 0% | /
Cc1cc(NCc2ccco2)n2ncnc2n1 | -119* | 2% | 4% | 2% | 5
Cc1ccc(/C=N/NC(=O)Cc2cccs2)o1 | -22 | -21% | 13µM* | -3% | /
CCOc1ccc(NC(=O)CSc2ncn[nH]2)cc1 | / | / | / | / | 6
CCOC(=O)C1C(=O)CC(C)(O)C(C(=O)OCC)C1c1ccc(N(CC)CC)cc1 (stereo not given) | -119* | 7% | -8% | 15% | 12
CCC(CO)NCc1cc(OC)c(OCC(=O)NCCc2ccccc2)cc1Br (stereo not given) | 56 | -13% | 0% | 8% | /
Cc1ccccc1NC(=O)CSc1nnc(-c2ccoc2C)n1CCc1ccccc1 | 7 | -8% | -12% | -4%[38.3 µM] | 12
O=C1NC(=NCc2ccccc2)S/C1=C/c1ccc(O)cc1 | 2 | 2.8µM* | -8% | -7% | /
CC1=CC(C)C(C(=O)O)C(C(=O)O)C1 (stereo not given) | -81* | -9% | ? | 16%[38.3 µM] | -9
CCCCCNC1=CC(=O)CC(c2ccccc2)C1 (stereo not given) | -84* | -20% | ? | -4%[38.3 µM] | -5
CCOC(=O)c1[nH]c(C)c(C(=O)N2CCN(c3ccc(F)cc3)CC2)c1C | -28 | -1% | 5% | 19%[38.3 µM] | -11
Cc1ccc(-c2nnn(CC(=O)NCCC3=CCCCC3)n2)cc1 | -21 | -13% | 28µM* | 1% | 13
COc1ccc(NC(=O)c2ccccc2SC)cc1 | / | / | ? | 6% | /
COc1ccc(CNC(=S)N/N=C/c2ccc(OC)c(OC)c2)cc1 | 40 | 22µM* | ? | -1%[38.3 µM] | 1
Cc1oc2cc(O)cc(O)c2c(=O)c1-c1ccc2c(c1)OCCCO2 | 7 | -29% | 16µM* | 16%[38.3 µM] | 0
Cc1ccc(C)c(OCCn2c(=O)c3c(ncn3C3CCCC3)n(Cc3ccccc3)c2=O)c1 | -119* | -10% | -3% | 16% | /
O=C(NCC12CC3CC(CC(C3)C1)C2)c1nn2cccnc2c1Cl | 32 | 18µM* | 16µM* | 29%[38.3 µM] | 5
O=c1c([N+](=O)[O-])c(NCCN2CCCCCC2)c2ccccc2n1-c1ccccc1 | ? | -10% | 4µM* | 7% | /
O=C1CC(N2CCN(c3ccc(F)cc3)CC2)C(=O)N1c1ccc2c(c1)OCO2 (stereo not given) | / | / | 19µM* | 3% | /
CC(C)Cc1ccc(/C=C/C(=O)N2CCOCC2)cc1 | / | / | -2% | -14% | /
CCn1cc(CNC(=O)CCc2nnc(CCC3CCCCC3)o2)cn1 | / | / | -16% | 13% | /
O=c1c2oc3ccccc3c2[nH]c(=S)n1-c1ccc(F)cc1 | / | / | -6% | 11µM* | /
OC(COC(c1ccccc1)c1ccccc1)CN1CCOCC1 (stereo not given) | / | / | 6% | 14% | /
COC(=O)C1Cc2ccccc2CN1C(=O)CCl (stereo not given) | / | / | 0.4µM* | -7% | /
N#Cc1nc(COc2ccccc2F)oc1NCc1ccc(F)cc1 | 8 | 20µM* | ? | 22%[38.3 µM] | 22
SMILES | PNC inhibitor | HPGD inh | ALDH1A1 block | IMPase Li cell | IMPase inh
CCOCCCn1c(=N)c(C(=O)NCc2cccnc2)cc2c(=O)n3cc(C)ccc3nc21 | / | / | / | / | -1
CC(=Nc1ccc2c(c1)nc(CO)n2C)C1=C(O)CC(C)(C)CC1=O | 41 | 3.5µM* | ? | 14%[38.3 µM] | -8
O=C(C1CC1)N1CCc2cc(S(=O)(=O)N3CCOCC3)ccc21 | 103 | -3% | 0% | -11%[38.3 µM] | 6
Cc1ccc(OCC(=O)NC(=S)Nc2ccc3c4c(cccc24)CC3)cc1 | -12 | -12% | 10µM* | 11µM* | /
CCOc1nc(-c2ccccc2O)nc2ccccc12 | ? | 13µM* | 2% | 11% | 9
C=CCSc1nc2c(c(=O)[nH]c(=O)n2C)n1C/C=C(/C)Cl | -28 | -25% | ? | -4%[38.3 µM] | 6
Cc1cc(C)c(NC(=O)C2CCCN2CCOC(=O)c2cccc([N+](=O)[O-])c2)c(C)c1 (stereo not given) | -19 | -5% | 40µM* | 23% | /
CCSc1nc(-c2ccccc2)c(C#N)c(=O)[nH]1 | 29 | 28µM* | ? | 2µM* | ?
COc1ccc(-n2nnnc2SCC(=O)c2ccc3c(c2)OCCO3)c(OC)c1 | ? | -15% | ? | 11%[38.3 µM] | 2
CC(=O)c1sc2nc(-c3ccc(C)cc3)c3c(c2c1N)CCCC3 | 37 | ? | ? | -13% | /
Cc1onc(-c2ccccc2)c1C(=O)NC(=S)Nc1sc2c(c1C#N)CCC(C)C2 (stereo not given) | -29 | -29% | 2.2µM* | -8% | /
O=C(COC(=O)CSc1ccc2ccccc2c1)NC1CC1 | 49 | / | -9% | / | -20
C[C@@H]1CC[C@@]2(OC1)OC1CC3C4CC=C5CC(O)CCC5(C)C4CCC3(C)C1[C@@H]2C (stereo not given in full) | / | -6% | -11% | 5% | /
Brc1ccc(-c2nnc(-c3ccccc3)c(N3CCSCC3)n2)cc1 | 8 | -17% | -6% | 7%[38.3 µM] | 4
CCOC(=O)c1ccc(NC(=S)NCCCN2CCCC2=O)cc1 | / | / | 0.032µM* | 20% | /
Cc1n[nH]c(=S)n1-c1ccc(Cl)cc1 | / | / | -11% | 10% | /
CCCN(CCC)C1=N/C(=C\c2ccco2)C(=O)N1c1ccccc1 | 17 | ? | 14µM* | 57%[38.3 µM] | 4
O=C1ON=C(c2ccccc2)/C1=C/c1ccc(OS(=O)(=O)c2ccccc2)cc1 | ? | 10µM* | 11µM* | 4% | /
CN(C)c1ccc(SC#N)cc1 | / | / | 13µM* | / | /
CCOc1ccccc1NC(=O)N1CCC(C(=O)c2ccc(F)cc2)CC1 | 23 | -10% | 5µM* | 26%[38.3 µM] | 5
O=C(COC(=O)C1CC(=O)N(Cc2ccco2)C1)c1ccc(OC(=O)c2ccccc2)cc1 (stereo not given) | -3 | 28µM* | 14µM* | 3% | 9
CC(C(=O)Nc1ccccc1-c1ccccc1)N1CCN(S(=O)(=O)c2ccccc2)CC1 (stereo not given) | ? | -10% | ? | 3% | 16
O=C(CSc1nnc(-c2cccnc2)o1)Oc1ccccc1 | -25 | -12% | ? | -1%[38.3 µM] | 1
O=C(Oc1cccc(NC2=NS(=O)(=O)c3ccccc32)c1)c1cccnc1 | / | / | 13% | -1% | /
